Assay results reported in PubChem BioAssay (NCI).
About 83,000 compounds went through this panel and 20% of them were active in at least one assay; those are over-represented in the sample as a whole.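 Compound tested at a single concentration for 48 hours in 96-well plates; a percent growth value below 10 was scored as active.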 Active and inactive are the calls of the source.

Assays:
Assay in all cases: NCI-60 one-dose screen, 48 h (100 = growth as untreated, 0 = no growth, -100 = all killed)
SK-MEL-2 melanoma = conditions: 10 µM unless noted
EKVX NSCLC = conditions: 10 µM unless noted
SN12C renal = conditions: 10 µM unless noted
UO-31 renal = conditions: 10 µM unless noted
TK-10 renal = conditions: 10 µM unless noted
ACHN renal = conditions: 10 µM unless noted
A498 renal = conditions: 10 µM
HL-60(TB) leukemia = conditions: 10 µM unless noted
CCRF-CEM leukemia = conditions: 10 µM unless noted
MOLT-4 leukemia = conditions: 10 µM unless noted
SR leukemia = conditions: 10 µM unless noted
RPMI-8226 leukemia = conditions: 10 µM unless noted
OVCAR-8 ovarian = conditions: 10 µM unless noted
OVCAR-5 ovarian = conditions: 10 µM unless noted
OVCAR-4 ovarian = conditions: 10 µM unless noted
SK-OV-3 ovarian = conditions: 10 µM unless noted
IGROV1 ovarian = conditions: 10 µM unless noted
OVCAR-3 ovarian = conditions: 10 µM unless noted
HS 578T breast = conditions: 10 µM unless noted

Measured: growth

CCOC(=O)[C@@H](C)C[C@H](Cc1ccccc1)NC(=O)c1csc([C@@H](C[C@H](C(C)C)N(C)C(=O)[C@H](CC)NC(=O)[C@H]2CCCCN2C)OC(C)=O)n1
inactive: SK-MEL-2 melanoma 26.8% | EKVX NSCLC 38.6% | SN12C renal 19.1% | UO-31 renal 33.7% | TK-10 renal 69.6% | ACHN renal 25.9% | RPMI-8226 leukemia 19.2% | OVCAR-5 ovarian 31.5% | OVCAR-4 ovarian 37.4% | SK-OV-3 ovarian 20.9% | IGROV1 ovarian 22.6%
active: A498 renal -13.5% | HL-60(TB) leukemia -26.4% | CCRF-CEM leukemia 3.51% | MOLT-4 leukemia 9.18% | SR leukemia 6.66% | OVCAR-8 ovarian 5.75% | OVCAR-3 ovarian -6.1% | HS 578T breast 9.11%

Fc1ccc2c(c1)c(-c1nc(-c3c[nH]c4ncccc34)cs1)cn2CCCCN1CCCCC1
active: SK-MEL-2 melanoma -76.7% | SN12C renal -84.4% | UO-31 renal -86.9% | TK-10 renal -86.1% | ACHN renal -97.4% | HL-60(TB) leukemia -70% | CCRF-CEM leukemia -61.4% | MOLT-4 leukemia -67.7% | SR leukemia -60.2% | RPMI-8226 leukemia -49.6% | OVCAR-8 ovarian -82.9% | OVCAR-5 ovarian -68.2% | OVCAR-4 ovarian -23.8% | SK-OV-3 ovarian -72.6% | IGROV1 ovarian -60.5% | OVCAR-3 ovarian -84.3% | HS 578T breast -28.6%
inactive: EKVX NSCLC 23.3% | A498 renal 63.2%

O=C1CNC(c2ccccc2)c2cc(Cl)ccc2N1 (stereo not given)
inactive: SK-MEL-2 melanoma 95.5% | EKVX NSCLC 104% | SN12C renal 97.6% | UO-31 renal 80.4% | TK-10 renal 93.2% | ACHN renal 109% | A498 renal 97.5% | HL-60(TB) leukemia 97.5% | CCRF-CEM leukemia 94.2% | MOLT-4 leukemia 93.5% | SR leukemia 88.8% | RPMI-8226 leukemia 109% | OVCAR-8 ovarian 99.7% | OVCAR-5 ovarian 113% | OVCAR-4 ovarian 112% | SK-OV-3 ovarian 98.2% | IGROV1 ovarian 100% | OVCAR-3 ovarian 98% | HS 578T breast 109%

Nc1c(F)cc(-c2nc3cc(F)ccc3[se]2)cc1Br
active: TK-10 renal -4.6% | OVCAR-5 ovarian 8.24% | IGROV1 ovarian 5.47%
inactive: SK-MEL-2 melanoma 90.5% | EKVX NSCLC 32.7% | SN12C renal 88.1% | UO-31 renal 60.1% | ACHN renal 27.5% | A498 renal 31.4% | HL-60(TB) leukemia 95.9% | CCRF-CEM leukemia 95.5% | MOLT-4 leukemia 91.2% | SR leukemia 15.7% | RPMI-8226 leukemia 35.1% | OVCAR-8 ovarian 93.1% | OVCAR-4 ovarian 30.1% | SK-OV-3 ovarian 39.7% | OVCAR-3 ovarian 40.8% | HS 578T breast 96.6%

Nc1ccc(-c2nc3cc(F)ccc3[se]2)cc1F
inactive: SK-MEL-2 melanoma 97.7% | EKVX NSCLC 49.2% | SN12C renal 83% | UO-31 renal 38.5% | TK-10 renal 43.6% | ACHN renal 30.3% | A498 renal 13.5% | HL-60(TB) leukemia 64.9% | CCRF-CEM leukemia 44.8% | MOLT-4 leukemia 63.5% | SR leukemia 15.5% | RPMI-8226 leukemia 63.2% | OVCAR-8 ovarian 92.3% | OVCAR-5 ovarian 47.9% | OVCAR-4 ovarian 65.8% | SK-OV-3 ovarian 55.1% | IGROV1 ovarian 38.7% | OVCAR-3 ovarian 81% | HS 578T breast 103%

COC(=O)[C@@H](C)C[C@H](Cc1ccccc1)NC(=O)c1csc([C@@H](C[C@H](C(C)C)N(C)C(=O)[C@H](C)NC(=O)[C@H]2CCCCN2C)OC(C)=O)n1
active: HL-60(TB) leukemia -19.6% | OVCAR-3 ovarian -0.67% | HS 578T breast 6.45%
inactive: SK-MEL-2 melanoma 41.9% | EKVX NSCLC 53.6% | SN12C renal 36% | UO-31 renal 66.4% | TK-10 renal 61.7% | ACHN renal 48.2% | A498 renal 56.4% | CCRF-CEM leukemia 12.3% | MOLT-4 leukemia 33.2% | SR leukemia 15.8% | RPMI-8226 leukemia 15.7% | OVCAR-8 ovarian 26.4% | OVCAR-5 ovarian 63.7% | OVCAR-4 ovarian 60.3% | SK-OV-3 ovarian 47.2% | IGROV1 ovarian 47%

COc1ccc2c(c1)c(-c1nc(-c3c[nH]c4ncccc34)cs1)cn2CCCCN1CCCCC1
inactive: EKVX NSCLC 49.4% | A498 renal 58.2%
active: SK-MEL-2 melanoma -53.2% | SN12C renal -75.2% | UO-31 renal -87.6% | TK-10 renal -16.6% | ACHN renal -92.2% | HL-60(TB) leukemia -69.8% | CCRF-CEM leukemia -38.7% | MOLT-4 leukemia -60.3% | SR leukemia -57.6% | RPMI-8226 leukemia -43.6% | OVCAR-8 ovarian -67.6% | OVCAR-5 ovarian -15.7% | OVCAR-4 ovarian -13.3% | SK-OV-3 ovarian -61.5% | IGROV1 ovarian -62.1% | OVCAR-3 ovarian -71.4% | HS 578T breast -23.3%

COc1ccc2c(c1)c(-c1nc(-c3cn(C)c4ncccc34)cs1)cn2CCN1CCOCC1
active: UO-31 renal 3.02%
inactive: SK-MEL-2 melanoma 56% | EKVX NSCLC 61.1% | SN12C renal 34.3% | TK-10 renal 49.4% | ACHN renal 32.1% | A498 renal 76.1% | HL-60(TB) leukemia 31.3% | CCRF-CEM leukemia 31.1% | MOLT-4 leukemia 33.5% | SR leukemia 39.1% | RPMI-8226 leukemia 13.3% | OVCAR-8 ovarian 29.2% | OVCAR-5 ovarian 78.2% | OVCAR-4 ovarian 42% | SK-OV-3 ovarian 85.1% | IGROV1 ovarian 28.7% | OVCAR-3 ovarian 47.9% | HS 578T breast 31.4%

COC(=O)[C@@H](C)C[C@H](Cc1ccc(F)cc1)NC(=O)c1csc([C@@H](C[C@H](C(C)C)N(C)C(=O)[C@@H](NC(=O)[C@H]2CCCCN2C)C2CC2)OC(C)=O)n1
active: A498 renal 9.1% | HL-60(TB) leukemia -35.1% | OVCAR-3 ovarian -25%
inactive: SK-MEL-2 melanoma 24.4% | EKVX NSCLC 43.2% | SN12C renal 31.6% | UO-31 renal 55.8% | TK-10 renal 72.4% | ACHN renal 34% | CCRF-CEM leukemia 12.6% | MOLT-4 leukemia 17.8% | SR leukemia 17.5% | RPMI-8226 leukemia 20.4% | OVCAR-8 ovarian 22.4% | OVCAR-5 ovarian 49.8% | OVCAR-4 ovarian 46% | SK-OV-3 ovarian 29.1% | IGROV1 ovarian 30.7% | HS 578T breast 41.1%

CC[C@H](C)[C@H](NC(=O)[C@H]1CCCCN1C)C(=O)N(C)[C@H](CC(=O)c1nc(C(=O)N[C@@H](Cc2ccccc2)C[C@H](C)C(=O)O)cs1)C(C)C
active: HL-60(TB) leukemia -7.69%
inactive: SK-MEL-2 melanoma 37.8% | EKVX NSCLC 91.5% | SN12C renal 83.8% | UO-31 renal 88.6% | TK-10 renal 97.2% | ACHN renal 109% | A498 renal 73.4% | CCRF-CEM leukemia 21.2% | MOLT-4 leukemia 64.4% | SR leukemia 27.8% | RPMI-8226 leukemia 43.2% | OVCAR-8 ovarian 96.9% | OVCAR-5 ovarian 107% | OVCAR-4 ovarian 106% | SK-OV-3 ovarian 91.5% | IGROV1 ovarian 76.5% | OVCAR-3 ovarian 55.8% | HS 578T breast 72.2%

Cn1cc(-c2csc(-c3cn(CCCCN4CCCCC4)c4ccccc34)n2)c2cccnc21
inactive: SK-MEL-2 melanoma 37.9% | EKVX NSCLC 69.9% | SN12C renal 81.8% | TK-10 renal 50.2% | A498 renal 81% | OVCAR-5 ovarian 96.8% | OVCAR-4 ovarian 82.3% | SK-OV-3 ovarian 87.6% | IGROV1 ovarian 70.6% | HS 578T breast 61%
active: UO-31 renal -77.8% | ACHN renal -96.4% | HL-60(TB) leukemia -62.3% | CCRF-CEM leukemia -11% | MOLT-4 leukemia -55% | SR leukemia -49.5% | RPMI-8226 leukemia -31.1% | OVCAR-8 ovarian -58.8% | OVCAR-3 ovarian -75.2%

CC(=O)O[C@H](C[C@H](C(C)C)N(C)C(=O)[C@@H](NC(=O)[C@H]1CCCCN1C)C(C)C)c1nc(C(=O)NC2CCC(C(=O)O)CC2)cs1 (stereo not given in full)
inactive: SK-MEL-2 melanoma 37.4% | EKVX NSCLC 57.8% | SN12C renal 13.4% | UO-31 renal 76.4% | TK-10 renal 73.8% | ACHN renal 86.8% | A498 renal 35.8% | CCRF-CEM leukemia 12.8% | MOLT-4 leukemia 30.9% | SR leukemia 22.3% | RPMI-8226 leukemia 23.8% | OVCAR-8 ovarian 59.9% | OVCAR-5 ovarian 85.7% | OVCAR-4 ovarian 72% | SK-OV-3 ovarian 50.9% | IGROV1 ovarian 52.9% | HS 578T breast 24.2%
active: HL-60(TB) leukemia -22.2% | OVCAR-3 ovarian 2.22%

CCOC(=O)[C@@H](C)C[C@H](Cc1ccccc1)NC(=O)c1csc([C@@H](C[C@H](C(C)C)N(C)C(=O)[C@H](CCC(C)C)NC(=O)[C@H]2CCCCN2C)OC(C)=O)n1
active: TK-10 renal -5.17% | ACHN renal 9.24% | A498 renal -11.5% | HL-60(TB) leukemia -32.3% | CCRF-CEM leukemia 9.03% | SR leukemia 4.32% | SK-OV-3 ovarian 2.1% | OVCAR-3 ovarian -1.34% | HS 578T breast 5.53%
inactive: SK-MEL-2 melanoma 28.1% | EKVX NSCLC 45.6% | SN12C renal 18.9% | UO-31 renal 20.6% | MOLT-4 leukemia 10.3% | RPMI-8226 leukemia 12.6% | OVCAR-8 ovarian 18% | OVCAR-5 ovarian 28.2% | OVCAR-4 ovarian 48.2% | IGROV1 ovarian 26.1%

[Cl][Hg][c]1cc[c]([Hg][Cl])o1
inactive: SK-MEL-2 melanoma 57.9% | EKVX NSCLC 20.5% | SN12C renal 34.9% | TK-10 renal 41.8% | A498 renal 109% | HL-60(TB) leukemia 22.5% | MOLT-4 leukemia 14.3% | OVCAR-8 ovarian 65.1% | OVCAR-5 ovarian 122% | OVCAR-4 ovarian 79.6% | SK-OV-3 ovarian 94.9% | IGROV1 ovarian 15.9% | HS 578T breast 55.4%
active: UO-31 renal 3.18% | ACHN renal 3.3% | CCRF-CEM leukemia 4.4% | SR leukemia 6.25% | RPMI-8226 leukemia 1.23% | OVCAR-3 ovarian -1.69%

CC(=O)OC[C@]1(C)C=C2C(=O)[C@](C)(O)C3(CC3)C(C)=C2[C@H]1OC(=O)N(C)CCN(C)C(=O)OC(C)(C)C
active: SK-MEL-2 melanoma -74.3% | EKVX NSCLC -7.18% | UO-31 renal -48.5% | TK-10 renal -8.19% | ACHN renal -8.88% | A498 renal -10.8% | HL-60(TB) leukemia -37% | OVCAR-8 ovarian -12% | OVCAR-5 ovarian 3.2% | OVCAR-4 ovarian -2.23% | SK-OV-3 ovarian 1.41% | IGROV1 ovarian 1.75% | OVCAR-3 ovarian -8.01%
inactive: SN12C renal 14.2% | CCRF-CEM leukemia 19.9% | MOLT-4 leukemia 10.5% | SR leukemia 14% | RPMI-8226 leukemia 32.9% | HS 578T breast 17.5%
